Consider nine compounds from PubChem BioAssay (EPA / NIEHS).

A word on the AC50: it is the concentration at which the activity in the assay is half-maximal.

The target in assay [1] is T1, Thyroid hormone receptor alpha (Rattus norvegicus) + Thyroid hormone receptor beta (Rattus norvegicus) (UniProt P18113+P63059). Nature of the assay: TOX21_TR_LUC_GH3_Agonist_Followup: Tox21 GH3 Thyroid Hormone Receptor Agonism Luciferase Follow-Up Assay (AID 2283939). Summed up:
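Agonist-mode confirmatory run: 15 concentrations (5 nM to 92 uM final) on GH3 rat pituitary cells, 24 h at 37C/5% CO2, T3 as positive control. Luminescence read with ONE-Glo after 30 min.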

Another assay deals with THRA (gene 7067) (UniProt P10827). Nature of the assay: TOX21_TRA_COA_Agonist_Followup_ratio: Tox21 Thyroid Hormone Receptor alpha Agonism through Coactivator Recruitment Follow-Up Assay, Ratio (AID 2283948; active = hit-call score of the fitted dose curve at least 0.9, where 1 is the maximum; inactive = score below 0.9). Summed up:
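Agonist-mode biochemical TR-FRET with TRα LBD and SRC-2 coactivator peptide; activity expressed as percent of T3 response over DMSO baseline.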

For assay [2], the target named is THRB (gene 7068) (UniProt P10828). As to the kind of experiment: TOX21_TRB_BLA_Agonist_Followup_ratio: Tox21 Thyroid Hormone Receptor beta Agonism Beta-lactamase (BLA) Follow-Up Assay, Ratio (AID 2283954). Summed up:
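Agonist mode: compounds (11-point, triplicate) incubated 18 h with HEK293T cells carrying GAL4-DBD/human TRβ-LBD and UAS-β-lactamase. Blue/green (460/530 nm) FRET ratio read after 2 h CCF4-AM loading; CellTiter-Glo viability run in the same plates.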

Assay [3] has the same target. As to the kind of experiment: TOX21_TRB_COA_Agonist_Followup_ratio: Tox21 Thyroid Hormone Receptor beta Agonism through Coactivator Recruitment Follow-Up Assay, Ratio (AID 2283963; active = hit-call score of the fitted dose curve at least 0.9, where 1 is the maximum; inactive = score below 0.9). An outline of the steps:
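First, the GST-fused TRβ ligand-binding domain (5.0 nM) was incubated with test compound in 0.10% BSA. Next, fluorescein-tagged SRC-2 peptide (200 nM) and terbium anti-GST antibody (2 nM) were added. Finally, TR-FRET emission ratios were normalized against DMSO and T3 controls.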

The target of assay [4] is Retinoic acid receptor RXR-alpha (Homo sapiens) (UniProt P19793). As to the kind of experiment: TOX21_TR_RXR_BLA_Agonist_Followup_ratio: Tox21 Thyroid Hormone Receptor beta Retinoid X Receptor alpha (RXRa) Agonism Beta-lactamase (BLA) Follow-Up Assay, Ratio (AID 2283968). Summed up: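 Agonism is scored as an increase in the 460:530 nm beta-lactamase substrate ratio over DMSO in RXRa-UAS-bla HEK293T cells exposed for 16 h to 11 compound concentrations.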

Assay [5] is described as follows: TOX21_TR_RXR_BLA_Agonist_Followup_viability: Viability Assessment in the Tox21 Thyroid Hormone Receptor beta Retinoid X Receptor alpha (RXRa) Agonism Beta-lactamase (BLA) Follow-Up Assay (AID 2283970). Summed up: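 Luminescent ATP read (CellTiter-Glo) after 16h exposure of RXRa-UAS-bla HEK293T cells at 37C/5% CO2. Activity normalized to DMSO; signal loss scored as reduced viability.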

Assay [6] in a line: TOX21_PR_BLA_Followup_Agonist_viability: Viability Assessment in the Tox21 HEK293 Progesterone Receptor (PR) Agonism Beta-lactamase Follow-Up Assay (AID 2283935).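 Also: signal loss means lower viability so actives are cytotoxic.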 An outline of the steps: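 Viability is read as CellTiter-Glo luminescence, where loss of signal indicates cytotoxicity. The cells are PR-UAS-bla HEK293T given compounds for 16 hr at 37C and 5% CO2, in the same wells used for the bla readout.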

The target of assay [7] is PGR (gene 5241) (UniProt P06401). As to the kind of experiment: TOX21_PR_LUC_Followup_Antagonist: Tox21 HEK293 Progesterone Receptor (PR) Antagonism Luciferase Follow-Up Assay (AID 2283938).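 Also: curve fitted upward as signal gain over DMSO baseline despite antagonist label.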 An outline of the steps: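 Luciferase reporter in HEK293-PR-A-luc cells: 16 h compound treatment at 37C, ONE-Glo luminescence detection, DMSO as negative control and baseline.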
Assay [8] in a line: TOX21_PR_LUC_Followup_Antagonist_viability: Viability Assessment in the Tox21 HEK293 Progesterone Receptor (PR) Antagonism Luciferase Follow-Up Assay (AID 2283940). An outline of the steps: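 Loss of CellTiter-Glo ATP signal indicates cytotoxicity in HEK293-PR-A-luc cells grown in 10% charcoal-stripped FBS medium, seeded 3,000 per well and incubated 16 h with compound at 37C.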

Assay [9] concerns the target PGR (gene 5241) (UniProt P06401). As to the kind of experiment: TOX21_PR_BLA_Followup_Agonist_ratio: Tox21 HEK293 Progesterone Receptor (PR) Agonism Beta-lactamase Follow-Up Assay, Ratio (AID 2283933). An outline of the steps:
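Ratio-based beta-lactamase reporter signal after 16 hr compound treatment of PR-UAS-bla HEK293T cells at 37C. Substrate loading lasted 2 hr at room temperature.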

Assay [10] can be described thus: TOX21_PR_BLA_Followup_Antagonist_viability: Viability Assessment in the Tox21 HEK293 Progesterone Receptor (PR) Antagonism Beta-lactamase Follow-Up Assay (AID 2283936).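 Also: cells exposed to compound with R5020 agonist for 16 h; hits lower the luminescence signal meaning cytotoxicity.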 Summed up: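 PR-UAS-bla HEK293T cells in medium with 2% charcoal-stripped FBS were treated with compounds plus R5020 for 16 hr at 37C. After the beta-lactamase read, CellTiter-Glo was added to the same wells and luminescence read after 30 min at room temperature.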

The target of assay [11] is PGR (gene 5241) (UniProt P06401). Nature of the assay: TOX21_PR_LUC_Followup_Agonist: Tox21 HEK293 Progesterone Receptor (PR) Agonism Luciferase Follow-Up Assay (AID 2283937; active = hit-call score of the fitted dose curve at least 0.9, where 1 is the maximum; inactive = score below 0.9). An outline of the steps:
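In HEK293 cells stably expressing PR-A with a luciferase reporter, compounds were incubated 16 h at 37C, and induced luminescence was quantified with ONE-Glo, multiplexed with cell viability.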

Assay [12] is described as follows: CCTE_Harrill_HTTr_Viability_MCF7: CCTE's 6-hour Cell Viability Assessment for the High-Throughput Transcriptomics (HTTr) Platform, in MCF-7 cells cultured in DMEM + 10% fetal bovine serum, Harrill Lab (AID 2284010; active = hit-call score of the fitted dose curve at least 0.9, where 1 is the maximum; inactive = score below 0.9). Summed up: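 Eight-point concentration series, six-hour exposure. Propidium iodide exclusion imaged to assess membrane integrity as a cytotoxicity readout; bidirectional fitting was done with DMSO as negative control and activity baseline.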

Assay [13] is described as follows: CCTE_Harrill_HTTr_Apoptosis_MCF7: CCTE's 6-hour Apoptosis Assessment for the High-Throughput Transcriptomics (HTTr) Platform, in MCF-7 cells cultured in DMEM + 10% fetal bovine serum, Harrill Lab (AID 2284011; active = hit-call score of the fitted dose curve at least 0.9, where 1 is the maximum; inactive = score below 0.9). Summed up: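 Apoptosis in MCF-7 cells grown in DMEM with 10% fetal bovine serum was scored after a six hour exposure by high content imaging of caspase-3/7 activation (CellEvent Caspase 3/7 Green), with DMSO serving as negative control and baseline.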

The target in assay [14] is T1, Thyroid hormone receptor alpha (Rattus norvegicus) + Thyroid hormone receptor beta (Rattus norvegicus). As to the kind of experiment: TOX21_TR_LUC_GH3_Antagonist_Followup: Tox21 GH3 Thyroid Hormone Receptor Antagonism Luciferase Follow-Up Assay (AID 2283942). Summed up: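 Luminescence read-out (ONE-Glo, 30 min at room temperature) in GH3 reporter cells challenged with 1.0 nM T3 final. Compounds ran at 92 uM to 5nM over 15 concentrations for 24 h; DMSO served as negative control and baseline.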

For assay [15], the target named is THRB (gene 7068) (UniProt P10828). As to the kind of experiment: TOX21_TRB_BLA_Antagonist_Followup_ratio: Tox21 Thyroid Hormone Receptor beta Antagonism Beta-lactamase (BLA) Follow-Up Assay, Ratio (AID 2283958). An outline of the steps:
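Using charcoal-stripped 2% FBS medium, human TRβ-LBD/GAL4 reporter HEK293T cells received test compounds for 18 h. The endpoint is the cleaved-to-uncleaved substrate ratio (460/530 nm).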

The target is the same in assay [16]. As to the kind of experiment: TOX21_TRB_COA_Antagonist_Followup_ratio: Tox21 Thyroid Hormone Receptor beta Antagonism through Coactivator Recruitment Follow-Up Assay, Ratio (AID 2283967). An outline of the steps:
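GST-TRb LBD 5.0 nM + 0.10% BSA, compound added; fluorescein-SRC-2 peptide 200 nM, Tb-anti-GST Ab 2 nM. TR-FRET, ex 340 / em 520:495 ratio. Norm: DMSO 0%, T3 100%.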

Assay [17] in a line: TOX21_TR_RXR_BLA_Antagonist_Followup_viability: Viability Assessment in the Tox21 Thyroid Hormone Receptor beta Retinoid X Receptor alpha (RXRa) Antagonism Beta-lactamase (BLA) Follow-Up Assay (AID 2283979). Summed up:
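RXRa-bla HEK293T cells (2,500/well, phenol red-free DMEM, 2% charcoal-stripped FBS) were attached 5 h, then exposed to compounds at 11 concentrations in triplicate for 16 h at 37C. Viability measured by CellTiter-Glo ATP luminescence, bidirectional fitting versus DMSO.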

Records with an inconclusive call do not appear. Calls of active or inactive are those of the source. The calls were made as follows, unless noted: active = hit-call score of the fitted dose curve at least 0.9, where 1 is the maximum; inconclusive = response in the unintended direction; inactive = score below 0.9.

Sequence of PGR (gene 5241) (P06401 whole entry, looked up): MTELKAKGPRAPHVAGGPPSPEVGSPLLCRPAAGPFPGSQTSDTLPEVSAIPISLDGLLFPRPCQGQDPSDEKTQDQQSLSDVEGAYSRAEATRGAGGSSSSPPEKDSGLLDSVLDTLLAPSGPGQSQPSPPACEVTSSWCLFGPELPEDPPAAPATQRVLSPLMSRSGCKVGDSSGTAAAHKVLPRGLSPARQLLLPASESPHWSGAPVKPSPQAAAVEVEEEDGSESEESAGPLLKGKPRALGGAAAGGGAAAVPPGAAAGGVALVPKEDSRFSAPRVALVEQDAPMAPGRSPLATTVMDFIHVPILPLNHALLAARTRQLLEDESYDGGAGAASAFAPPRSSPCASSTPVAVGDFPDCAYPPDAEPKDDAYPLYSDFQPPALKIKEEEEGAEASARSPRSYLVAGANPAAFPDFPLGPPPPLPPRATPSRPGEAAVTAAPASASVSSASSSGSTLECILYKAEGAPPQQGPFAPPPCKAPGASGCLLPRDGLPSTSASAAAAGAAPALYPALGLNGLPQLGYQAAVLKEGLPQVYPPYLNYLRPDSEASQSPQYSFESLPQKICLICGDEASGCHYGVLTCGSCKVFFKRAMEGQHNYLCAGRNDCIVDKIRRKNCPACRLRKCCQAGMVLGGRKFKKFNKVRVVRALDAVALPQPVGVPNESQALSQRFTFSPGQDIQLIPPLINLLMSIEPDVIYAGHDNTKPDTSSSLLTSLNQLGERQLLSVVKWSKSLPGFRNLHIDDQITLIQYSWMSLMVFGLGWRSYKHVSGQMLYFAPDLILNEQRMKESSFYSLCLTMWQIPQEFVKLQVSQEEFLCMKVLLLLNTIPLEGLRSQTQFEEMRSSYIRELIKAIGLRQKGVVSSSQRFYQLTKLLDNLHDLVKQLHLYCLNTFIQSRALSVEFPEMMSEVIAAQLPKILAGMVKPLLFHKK
Sequence of THRB (gene 7068) (P10828 whole entry, looked up, the tested form may be a part): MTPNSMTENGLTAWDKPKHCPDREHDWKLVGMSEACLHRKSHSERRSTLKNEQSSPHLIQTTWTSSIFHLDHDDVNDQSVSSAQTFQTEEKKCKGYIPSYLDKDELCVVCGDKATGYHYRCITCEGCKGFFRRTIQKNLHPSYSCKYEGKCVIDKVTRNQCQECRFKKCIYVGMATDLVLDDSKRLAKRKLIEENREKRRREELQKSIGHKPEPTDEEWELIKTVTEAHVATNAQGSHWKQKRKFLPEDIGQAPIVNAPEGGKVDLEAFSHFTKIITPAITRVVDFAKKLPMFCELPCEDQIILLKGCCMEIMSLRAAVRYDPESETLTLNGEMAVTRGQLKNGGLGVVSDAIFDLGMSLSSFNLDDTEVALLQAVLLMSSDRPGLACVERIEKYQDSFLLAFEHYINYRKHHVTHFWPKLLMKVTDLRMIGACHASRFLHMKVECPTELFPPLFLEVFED
T1 sequence (P63059 whole entry, looked up): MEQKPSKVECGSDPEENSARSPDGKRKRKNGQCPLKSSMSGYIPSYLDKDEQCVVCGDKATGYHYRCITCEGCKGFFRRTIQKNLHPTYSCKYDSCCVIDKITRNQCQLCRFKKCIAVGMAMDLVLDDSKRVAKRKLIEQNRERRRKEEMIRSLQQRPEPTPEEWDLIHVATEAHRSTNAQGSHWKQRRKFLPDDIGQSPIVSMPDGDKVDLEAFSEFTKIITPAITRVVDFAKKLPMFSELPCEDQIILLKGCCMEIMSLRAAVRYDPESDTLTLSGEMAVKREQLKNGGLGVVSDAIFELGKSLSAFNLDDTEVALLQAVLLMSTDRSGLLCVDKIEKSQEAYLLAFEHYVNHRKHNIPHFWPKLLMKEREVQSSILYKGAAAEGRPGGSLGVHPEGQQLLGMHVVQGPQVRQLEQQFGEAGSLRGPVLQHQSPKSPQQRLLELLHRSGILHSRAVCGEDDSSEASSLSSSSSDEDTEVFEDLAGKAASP
T1 sequence (P18113 whole entry, looked up): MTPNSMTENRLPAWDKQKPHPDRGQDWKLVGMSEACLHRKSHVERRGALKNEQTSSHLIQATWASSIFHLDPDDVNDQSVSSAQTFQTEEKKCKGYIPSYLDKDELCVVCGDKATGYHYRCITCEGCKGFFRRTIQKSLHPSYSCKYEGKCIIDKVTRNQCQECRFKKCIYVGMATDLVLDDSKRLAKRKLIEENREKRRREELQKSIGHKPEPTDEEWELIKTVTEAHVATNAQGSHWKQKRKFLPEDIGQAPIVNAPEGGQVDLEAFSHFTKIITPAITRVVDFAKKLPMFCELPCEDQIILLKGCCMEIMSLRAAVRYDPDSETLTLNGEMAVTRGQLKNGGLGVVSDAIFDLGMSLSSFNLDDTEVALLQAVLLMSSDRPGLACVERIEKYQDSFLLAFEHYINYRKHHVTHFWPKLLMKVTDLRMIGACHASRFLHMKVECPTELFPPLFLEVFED
Sequence of Retinoic acid receptor RXR-alpha (Homo sapiens) (P19793 whole entry, looked up): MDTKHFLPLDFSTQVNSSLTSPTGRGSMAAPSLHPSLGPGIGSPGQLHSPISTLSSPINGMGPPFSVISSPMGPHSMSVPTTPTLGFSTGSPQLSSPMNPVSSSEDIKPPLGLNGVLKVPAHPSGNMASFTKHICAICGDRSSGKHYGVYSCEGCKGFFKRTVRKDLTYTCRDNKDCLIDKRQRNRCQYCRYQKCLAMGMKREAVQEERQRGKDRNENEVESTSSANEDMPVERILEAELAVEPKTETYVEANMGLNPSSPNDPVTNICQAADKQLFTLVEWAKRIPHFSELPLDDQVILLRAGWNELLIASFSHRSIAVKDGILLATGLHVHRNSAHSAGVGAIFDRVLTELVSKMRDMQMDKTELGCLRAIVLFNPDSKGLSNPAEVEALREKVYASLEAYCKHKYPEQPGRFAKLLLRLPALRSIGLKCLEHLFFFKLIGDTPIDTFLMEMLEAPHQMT
Sequence of THRA (gene 7067) (P10827 whole entry, looked up, the tested form may be a part): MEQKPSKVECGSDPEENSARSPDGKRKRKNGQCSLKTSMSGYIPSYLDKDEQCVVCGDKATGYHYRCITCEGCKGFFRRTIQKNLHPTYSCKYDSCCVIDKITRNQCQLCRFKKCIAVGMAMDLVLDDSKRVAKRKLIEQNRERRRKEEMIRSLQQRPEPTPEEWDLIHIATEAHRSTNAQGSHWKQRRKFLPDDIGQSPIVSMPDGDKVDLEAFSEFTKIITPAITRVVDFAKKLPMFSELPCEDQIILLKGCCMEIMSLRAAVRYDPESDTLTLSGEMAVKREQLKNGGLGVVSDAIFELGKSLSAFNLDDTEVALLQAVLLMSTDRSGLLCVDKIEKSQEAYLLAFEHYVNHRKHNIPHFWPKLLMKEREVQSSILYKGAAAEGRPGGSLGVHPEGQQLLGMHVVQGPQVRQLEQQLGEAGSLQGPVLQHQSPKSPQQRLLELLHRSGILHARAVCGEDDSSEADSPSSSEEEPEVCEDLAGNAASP

In the case of `Nc1ncn([C@H]2C[C@H](O)[C@@H](CO)O2)c(=O)n1`, the outcome (in [1]; in the assay with THRA (gene 7067); in the assay with THRB (gene 7068) [2]; with THRB (gene 7068) [3]; in assay [4]; in [5]) was inactive.

Take `C/C=C1\C(=O)C[C@H]2[C@@H]3CCC4=CC(=O)CC[C@]4(C)[C@H]3CC[C@]12C`: the compound was classed as inactive (in assay [6]; with PGR (gene 5241) [7]; in assay [8]).

As for `COC(=O)C1=C(C)NC(C)=C(C(=O)OC(C)C)C1c1cccc2nonc12` (centres undefined), the outcome (with PGR (gene 5241) [9]; in assay [6]; in assay [10]; in the assay with PGR (gene 5241) [11]; in [8]) was inactive. The AC50 with PGR (gene 5241) [7] was 18.1 µM (active).

With `CC(=O)c1cccc2ccccc12`, the outcome in assay [12] and in assay [13] was inactive.

On to `Cc1nc2ccc(CN(C)c3ccc(C(=O)N[C@@H](CCC(=O)O)C(=O)O)s3)cc2c(=O)[nH]1`, for which the result (in assay [14]; in the assay with THRB (gene 7068) [15]; with THRB (gene 7068) [16]; in [17]) was inactive.

For the compound `C/C=C(/C(=C/C)c1ccc(OC(C)=O)cc1)c1ccc(OC(C)=O)cc1`, the result (in the assay with PGR (gene 5241) [9]; in [6]; in assay [10]; in the assay with PGR (gene 5241) [11]; in assay [8]) was inactive. The AC50 with PGR (gene 5241) [7] was 14.7 µM (active).

Turning to `C[C@@H]1C[C@H]2[C@@H]3C[C@H](F)C4=CC(=O)C=C[C@]4(C)[C@@]3(F)[C@@H](O)C[C@]2(C)[C@@]1(O)C(=O)CO`, the compound was classed as inactive in assay [6], in assay [10] and in assay [8].

Turning to `C[C@]12CCC(=O)C=C1CC[C@H]1[C@@H]3CC[C@](O)(C(=O)CO)[C@@]3(C)C[C@H](O)[C@@]12F`, the compound was classed as inactive (in [6]; in [10]; with PGR (gene 5241) [7]).

`CC(=O)O[C@H]1CC[C@@]2(C)C(=CC[C@@H]3[C@@H]2CC[C@]2(C)C(C(C)=O)=CC[C@@H]32)C1`: the result (with PGR (gene 5241) [9]; in [6]; in assay [10]; with PGR (gene 5241) [11]; in assay [8]) was inactive. Moreover, the AC50 with PGR (gene 5241) [7] was 9.14 µM (active).
